Results reported in the supplement of paper PMC10849652.
The full data set covers some 8,800 targets. This sample favours those with a hit. About 0.5% of all pairs of compound and target were hits. A number with no mark means an inactive call.

How the values were obtained:
Test in all cases: log2 fold change, soluble protein after heating vs DMSO (PISA); higher = thermal stabilisation; K562 lysate, 10 uM; active = over 0.2 and 3.5 SD of the protein, either way, in both replicates (recomputed)
[1] = compound: C=CC(=O)N1CCC[C@@H](n2nc(-c3ccc(Oc4ccccc4)cc3)c3c(N)ncnc32)C1 [ibrutinib]
Procedure, shortened: (§1)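 Thermal stability, expressed as log-two fold change relative to solvent controls, is given from duplicates. Crude K562 extract in PBS pH 7.4 with 1 mM MgCl2, at 1 mg/mL protein, was treated with 10 μM compound for 30 min and heated in aliquots for 3 min across 48°C-58°C. After pooling, adjustment to 0.5% NP-40 at 4°C and centrifugation at 21,000xg for 90 min, supernatant protein was measured by TMTpro 16plex LC-MS/MS with channel sums equalised.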

[2] = compound: CC(=O)c1cnc2ccc(-c3cc(Cl)c(O)c(Cl)c3)nc2c1N[C@H]1CC[C@H](CN(C)C)CC1
Procedure, shortened: as §1

[3] = compound: CC(C)(C)Cn1c(N)nc2ccc(-c3[nH]c(C(C)(C)C)nc3-c3ccc(F)cc3)nc21 [ralimetinib]
Procedure, shortened: as §1

[4] = compound: CC(C)(O)CC(=O)NCCn1ccc2ncnc(Nc3ccc(Oc4cccc(C(F)(F)F)c4)c(Cl)c3)c21
Procedure, shortened: as §1

[5] = compound: CC(C)C1=C2N=C(C=C(N2N=C1)NCC3=CC=CC=C3)NCCCCCCN
Procedure, shortened: as §1

[6] = compound: CC1=C(C(CC(=O)N1)C2=CC=C(C=C2)C(F)(F)F)C(=O)NC3=C(C=C4C(=C3)C=NN4)F
Procedure, shortened: as §1

[7] = compound: CC1=C(C2=C(C=C1)C(=O)C3=CC=CC=C3N2CCCN)C
Procedure, shortened: as §1

[8] = compound: CC1=C(C=C(C=C1)NC(=O)C2=CC(=CC=C2)C(C)(C)C#N)NC3=CC4=C(C=C3)N=CN(C4=O)C
Procedure, shortened: as §1

[9] = compound: CC1=C(C=C(C=C1)NC(=O)C2=CC(=CC=C2)N(C)C)NC(=O)C3=CC=C(C=C3)O
Procedure, shortened: as §1

[10] = compound: CC1=CC=C(C=C1)SC2=C3C=C(SC3=CN=C2)C(=O)N
Procedure, shortened: as §1

UniProt O15014, sequence (O15014 whole entry, looked up): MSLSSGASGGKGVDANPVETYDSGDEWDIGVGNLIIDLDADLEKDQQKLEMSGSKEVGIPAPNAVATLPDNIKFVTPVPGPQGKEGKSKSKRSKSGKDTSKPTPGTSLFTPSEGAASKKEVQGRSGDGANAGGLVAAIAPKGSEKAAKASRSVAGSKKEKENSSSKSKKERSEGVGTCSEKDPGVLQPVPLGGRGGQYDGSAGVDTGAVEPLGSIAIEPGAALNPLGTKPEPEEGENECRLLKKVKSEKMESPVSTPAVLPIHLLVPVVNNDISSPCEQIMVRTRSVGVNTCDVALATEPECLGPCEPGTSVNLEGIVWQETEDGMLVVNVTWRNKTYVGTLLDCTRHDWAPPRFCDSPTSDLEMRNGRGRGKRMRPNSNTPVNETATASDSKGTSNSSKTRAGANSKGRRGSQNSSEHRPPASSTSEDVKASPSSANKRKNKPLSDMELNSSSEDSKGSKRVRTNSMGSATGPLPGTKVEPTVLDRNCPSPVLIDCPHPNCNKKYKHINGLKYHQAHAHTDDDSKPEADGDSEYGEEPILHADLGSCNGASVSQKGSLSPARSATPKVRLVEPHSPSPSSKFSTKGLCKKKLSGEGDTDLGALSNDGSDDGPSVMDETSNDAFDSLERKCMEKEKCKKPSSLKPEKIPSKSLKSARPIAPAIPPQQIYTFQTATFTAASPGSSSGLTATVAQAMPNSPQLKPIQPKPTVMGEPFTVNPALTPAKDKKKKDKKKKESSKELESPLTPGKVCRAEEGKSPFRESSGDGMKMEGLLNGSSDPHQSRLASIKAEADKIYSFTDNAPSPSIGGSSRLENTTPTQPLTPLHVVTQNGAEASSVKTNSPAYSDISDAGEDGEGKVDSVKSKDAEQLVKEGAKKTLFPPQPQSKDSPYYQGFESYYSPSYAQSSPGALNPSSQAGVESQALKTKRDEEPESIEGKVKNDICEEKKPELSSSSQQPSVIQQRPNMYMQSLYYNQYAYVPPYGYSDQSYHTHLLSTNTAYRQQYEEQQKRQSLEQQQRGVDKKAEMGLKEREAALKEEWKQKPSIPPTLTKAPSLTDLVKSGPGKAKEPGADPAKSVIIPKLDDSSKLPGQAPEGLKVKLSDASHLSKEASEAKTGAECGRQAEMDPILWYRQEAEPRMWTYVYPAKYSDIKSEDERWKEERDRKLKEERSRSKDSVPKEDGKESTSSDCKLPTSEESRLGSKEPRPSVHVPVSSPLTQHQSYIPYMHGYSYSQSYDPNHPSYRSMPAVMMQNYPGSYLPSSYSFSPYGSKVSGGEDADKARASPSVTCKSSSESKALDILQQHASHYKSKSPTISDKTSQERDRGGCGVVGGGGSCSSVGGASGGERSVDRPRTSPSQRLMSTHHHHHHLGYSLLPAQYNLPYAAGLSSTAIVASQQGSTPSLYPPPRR
UniProt Q96TA2, sequence (Q96TA2 whole entry, looked up): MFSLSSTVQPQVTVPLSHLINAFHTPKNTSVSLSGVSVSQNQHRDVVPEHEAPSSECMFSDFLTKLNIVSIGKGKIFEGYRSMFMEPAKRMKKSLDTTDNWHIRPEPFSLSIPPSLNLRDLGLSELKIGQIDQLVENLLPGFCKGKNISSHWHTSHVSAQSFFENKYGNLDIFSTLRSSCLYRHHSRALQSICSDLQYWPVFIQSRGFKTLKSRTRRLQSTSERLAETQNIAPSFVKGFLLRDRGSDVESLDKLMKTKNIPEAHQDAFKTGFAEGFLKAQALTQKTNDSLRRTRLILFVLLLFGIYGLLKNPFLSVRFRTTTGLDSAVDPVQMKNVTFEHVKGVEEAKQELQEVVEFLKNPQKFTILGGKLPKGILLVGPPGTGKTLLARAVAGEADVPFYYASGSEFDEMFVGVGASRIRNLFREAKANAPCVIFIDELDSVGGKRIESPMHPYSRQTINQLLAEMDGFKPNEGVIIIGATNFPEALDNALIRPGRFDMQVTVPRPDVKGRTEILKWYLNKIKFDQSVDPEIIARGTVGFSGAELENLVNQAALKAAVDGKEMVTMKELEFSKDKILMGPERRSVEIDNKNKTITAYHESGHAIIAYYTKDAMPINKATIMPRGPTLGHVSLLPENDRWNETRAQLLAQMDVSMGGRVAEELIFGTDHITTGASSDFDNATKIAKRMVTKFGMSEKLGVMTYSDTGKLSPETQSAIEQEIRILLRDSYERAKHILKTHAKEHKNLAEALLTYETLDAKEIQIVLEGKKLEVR
UniProt Q86T24, sequence (Q86T24 whole entry, looked up): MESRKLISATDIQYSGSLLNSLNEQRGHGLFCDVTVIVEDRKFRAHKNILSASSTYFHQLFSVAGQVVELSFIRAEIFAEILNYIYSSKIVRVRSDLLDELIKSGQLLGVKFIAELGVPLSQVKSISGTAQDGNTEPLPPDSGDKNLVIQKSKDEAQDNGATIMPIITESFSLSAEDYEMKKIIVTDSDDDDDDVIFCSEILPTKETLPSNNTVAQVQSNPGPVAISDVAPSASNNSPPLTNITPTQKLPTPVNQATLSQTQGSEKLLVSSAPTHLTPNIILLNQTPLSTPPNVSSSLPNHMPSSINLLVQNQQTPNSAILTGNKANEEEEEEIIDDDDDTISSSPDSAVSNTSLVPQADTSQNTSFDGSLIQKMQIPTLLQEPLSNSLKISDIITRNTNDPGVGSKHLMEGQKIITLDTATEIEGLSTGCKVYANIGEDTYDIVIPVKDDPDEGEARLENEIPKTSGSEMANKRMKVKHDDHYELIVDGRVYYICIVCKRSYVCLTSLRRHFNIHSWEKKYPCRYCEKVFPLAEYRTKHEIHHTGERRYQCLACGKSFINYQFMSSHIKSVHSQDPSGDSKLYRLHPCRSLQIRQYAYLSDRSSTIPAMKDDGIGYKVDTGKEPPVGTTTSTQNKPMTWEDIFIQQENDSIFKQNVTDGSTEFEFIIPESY
UniProt Q9H6S0, sequence (Q9H6S0 whole entry, looked up): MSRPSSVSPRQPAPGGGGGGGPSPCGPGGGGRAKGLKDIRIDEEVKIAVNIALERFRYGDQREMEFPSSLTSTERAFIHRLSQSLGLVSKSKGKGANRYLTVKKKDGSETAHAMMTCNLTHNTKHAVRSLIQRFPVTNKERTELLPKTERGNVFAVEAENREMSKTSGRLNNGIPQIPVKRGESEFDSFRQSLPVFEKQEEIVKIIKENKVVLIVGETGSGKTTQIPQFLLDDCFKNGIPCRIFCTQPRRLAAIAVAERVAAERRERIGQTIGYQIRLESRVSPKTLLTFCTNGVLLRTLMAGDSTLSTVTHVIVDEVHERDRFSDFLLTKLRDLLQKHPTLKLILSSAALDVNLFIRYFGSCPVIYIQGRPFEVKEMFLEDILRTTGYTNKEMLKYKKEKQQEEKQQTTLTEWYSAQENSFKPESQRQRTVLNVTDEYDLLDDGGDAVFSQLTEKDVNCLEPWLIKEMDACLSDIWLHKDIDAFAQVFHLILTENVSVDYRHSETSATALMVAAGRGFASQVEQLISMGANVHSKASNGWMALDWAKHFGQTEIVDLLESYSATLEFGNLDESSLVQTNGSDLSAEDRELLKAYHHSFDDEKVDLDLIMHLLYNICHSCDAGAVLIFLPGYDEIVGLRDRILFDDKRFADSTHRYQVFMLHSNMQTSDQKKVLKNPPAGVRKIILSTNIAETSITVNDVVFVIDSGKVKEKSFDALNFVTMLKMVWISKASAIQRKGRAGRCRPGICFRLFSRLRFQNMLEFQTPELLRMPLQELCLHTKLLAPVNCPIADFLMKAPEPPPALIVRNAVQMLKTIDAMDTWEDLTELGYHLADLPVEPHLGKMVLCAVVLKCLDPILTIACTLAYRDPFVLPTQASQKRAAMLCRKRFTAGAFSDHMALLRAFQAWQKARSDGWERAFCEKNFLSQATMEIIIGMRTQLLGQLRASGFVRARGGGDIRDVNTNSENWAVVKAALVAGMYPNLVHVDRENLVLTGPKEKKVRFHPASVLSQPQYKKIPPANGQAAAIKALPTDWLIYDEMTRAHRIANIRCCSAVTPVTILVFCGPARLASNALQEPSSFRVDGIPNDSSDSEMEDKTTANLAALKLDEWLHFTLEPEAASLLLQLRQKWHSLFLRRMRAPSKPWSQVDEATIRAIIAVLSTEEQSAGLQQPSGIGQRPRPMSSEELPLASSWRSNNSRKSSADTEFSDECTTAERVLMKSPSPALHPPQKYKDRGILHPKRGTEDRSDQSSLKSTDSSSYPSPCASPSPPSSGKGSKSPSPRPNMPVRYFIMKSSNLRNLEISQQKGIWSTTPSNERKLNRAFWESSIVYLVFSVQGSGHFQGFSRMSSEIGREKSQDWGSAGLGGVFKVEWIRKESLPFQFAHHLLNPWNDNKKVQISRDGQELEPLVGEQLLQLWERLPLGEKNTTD
UniProt Q9HAD4, sequence (Q9HAD4 whole entry, looked up): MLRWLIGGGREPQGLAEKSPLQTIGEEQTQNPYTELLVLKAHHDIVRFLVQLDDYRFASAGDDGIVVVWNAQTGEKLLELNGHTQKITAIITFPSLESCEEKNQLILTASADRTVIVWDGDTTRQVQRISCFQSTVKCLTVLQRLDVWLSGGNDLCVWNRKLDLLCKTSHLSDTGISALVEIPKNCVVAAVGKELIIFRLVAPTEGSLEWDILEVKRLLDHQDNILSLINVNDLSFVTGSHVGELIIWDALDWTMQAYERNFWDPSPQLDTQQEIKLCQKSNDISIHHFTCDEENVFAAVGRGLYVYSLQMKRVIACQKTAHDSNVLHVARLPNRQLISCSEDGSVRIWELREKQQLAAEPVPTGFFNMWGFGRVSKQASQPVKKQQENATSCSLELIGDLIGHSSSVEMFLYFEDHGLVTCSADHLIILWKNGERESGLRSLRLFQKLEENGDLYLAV
UniProt Q9BRT2, sequence (Q9BRT2 whole entry, looked up): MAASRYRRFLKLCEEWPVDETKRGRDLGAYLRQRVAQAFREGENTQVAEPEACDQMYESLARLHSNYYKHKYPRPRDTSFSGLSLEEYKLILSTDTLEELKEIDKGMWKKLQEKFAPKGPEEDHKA
UniProt O00258, sequence (O00258 whole entry, looked up): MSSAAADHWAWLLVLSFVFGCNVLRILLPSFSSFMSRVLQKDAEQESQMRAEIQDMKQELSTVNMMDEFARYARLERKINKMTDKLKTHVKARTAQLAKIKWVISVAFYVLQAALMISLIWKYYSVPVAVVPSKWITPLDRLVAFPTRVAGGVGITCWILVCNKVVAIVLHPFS

| Target | log2 fold change [1] | log2 fold change [2] | log2 fold change [3] | log2 fold change [4] | log2 fold change [5] | log2 fold change [6] | log2 fold change [7] | log2 fold change [8] | log2 fold change [9] | log2 fold change [10] |
| --- | --- | --- | --- | --- | --- | --- | --- | --- | --- | --- |
| WDR77 (UniProt Q9BQA1) | 0.016 | 0.022 | 0.031 | 0.024 | -0.012 | -0.022 | -0.004 | 0.007 | -0.01 | 0.032 |
| WDR41 (UniProt Q9HAD4) | -0.163 | -0.004 | 0.017 | 0.088 | -0.015 | 0.03 | -0.054 | 0.164 | -0.049 | 0.015 |
| VASP (UniProt P50552) | -0.002 | 0.002 | -0.003 | -0.018 | -0.009 | -0.007 | 0.038 | 0.014 | -0.014 | 0.01 |
| WDR45 isoform 2 (UniProt Q9Y484) | 0.018 | 0.014 | 0.13 | 0.111 | -0.008 | 0.014 | 0.028 | -0.04 | -0.014 | -0.036 |
| VPS41 (UniProt P49754) | -0.019 | 0.007 | 0.015 | 0.016 | 0.003 | 0.024 | 0.014 | 0.005 | 0.047 | 0.013 |
| VANGL1 (UniProt Q8TAA9) | 0.08 | -0.041 | -0.317 (active) | 0.183 | 0.037 | 0.007 | -0.109 | -0.062 | -0.066 | 0.007 |
| UNC45A (UniProt Q9H3U1) | 0.002 | -0.008 | 0.03 | -0.012 | -0.009 | -0.007 | 0.002 | 0.004 | 0.002 | -0.007 |
| ZMYM2 (UniProt Q9UBW7) | -0.029 | -0.059 | -0.037 | -0.106 | -0.039 | -0.008 | -0.018 | 0.004 | 0.04 | -0.068 |
| VPS11 (UniProt Q9H270) | -0.002 | 0.025 | 0.033 | -0.025 | 0.001 | 0.003 | 0.031 | 0.026 | -0.03 | -0.002 |
| ZNF346 (UniProt Q9UL40) | -0.041 | 0.008 | -0.019 | -0.075 | -0.012 | -0.08 | 0.111 | -0.019 | -0.004 | 0.018 |
| YTHDC2 (UniProt Q9H6S0) | 0.003 | 0.009 | 0.061 | 0.021 | 0.013 | 0.003 | -0.023 | -0.003 | 0.019 | -0.018 |
| YME1L1 (UniProt Q96TA2) | -0.04 | -0.008 | -0.006 | -0.043 | 0 | -0.04 | 0.003 | 0.005 | 0.054 | -0.087 |
| VAMP2 (UniProt P63027) | -0.039 | -0.027 | 0.002 | -0.006 | -0.036 | -0.069 | -0.01 | -0.048 | 0.047 | 0.035 |
| ZNF451 (UniProt Q9Y4E5) | 0.004 | 0.019 | 0.02 | 0.007 | -0.011 | 0.033 | -0.003 | -0.012 | 0.019 | 0.055 |
| VPS16 (UniProt Q9H269) | 0.009 | 0.017 | -0.012 | -0.038 | -0.014 | -0.015 | -0.029 | 0.019 | 0.031 | 0 |
| WDR36 (UniProt Q8NI36) | -0.02 | -0.01 | 0.019 | -0.004 | 0.03 | 0.048 | 0 | 0.019 | 0.013 | 0.033 |
| WRN (UniProt Q14191) | 0.02 | -0.008 | 0.021 | -0.055 | -0.016 | 0.023 | 0.019 | -0.016 | 0.016 | -0.048 |
| ZFPM1 (UniProt Q8IX07) | 0.004 | -0.034 | 0.013 | -0.067 | 0.02 | 0.01 | 0.003 | 0.033 | 0 | -0.026 |
| ZC3H13 (UniProt Q5T200) | 0.046 | 0.009 | -0.003 | -0.072 | 0.058 | -0.101 | 0.046 | 0.08 | -0.01 | -0.022 |
| WRB (UniProt O00258) | 0.045 | -0.043 | -0.095 | -0.255 | -0.024 | -0.025 | -0.141 | 0.063 | -0.004 | -0.024 |
| WDR20 isoform 7 (UniProt Q8TBZ3) | 0.003 | -0.001 | 0.088 | -0.023 | -0.019 | 0.087 | 0.044 | 0.058 | -0.003 | 0.014 |
| XPNPEP1 isoform 3 (UniProt Q9NQW7) | 0.012 | -0.007 | 0.017 | -0.026 | -0.009 | 0.007 | -0.026 | -0.025 | -0.005 | 0.002 |
| WAC (UniProt Q9BTA9) | -0.062 | -0.008 | -0.012 | -0.054 | -0.009 | 0.046 | 0.034 | -0.016 | 0.022 | 0.004 |
| ZBTB33 (UniProt Q86T24) | 0.258 | 0.183 | -0.058 | -0.158 | 0.141 | -0.027 | 0.109 | 0.129 | 0.044 | 0.109 |
| ZNF609 (UniProt O15014) | 0.005 | -0.025 | 0.01 | -0.034 | -0.001 | 0.01 | -0.045 | -0.082 | 0.013 | -0.058 |
| VPS13C (UniProt Q709C8) | -0.011 | 0.005 | 0.02 | 0.006 | -0.001 | 0.251 (active) | -0.066 | 0.041 | -0.007 | -0.053 |
| VRK2 (UniProt Q86Y07) | 0.049 | 0.106 | 0.155 | -0.041 | -0.037 | -0.036 | -0.026 | -0.021 | 0.023 | 0.149 |
| WRNIP1 (UniProt Q96S55) | 0.025 | 0.026 | 0.051 | 0.026 | 0.001 | 0.045 | 0.013 | -0.023 | -0.003 | -0.023 |
| UQCC2 (UniProt Q9BRT2) | 0.054 | 0 | 0.006 | 0.01 | 0.018 | -0.022 | 0.016 | 0.007 | -0.016 | -0.012 |
| XAB2 (UniProt Q9HCS7) | -0.089 | -0.048 | -0.002 | -0.051 | -0.011 | 0.014 | -0.032 | 0.013 | 0.03 | -0.024 |
